The campaign covered roughly 39,000 compounds. About 3,300 (8.5%) were called active. Only a selection was taken, and actives are over-represented in it overall.

The subject of this experiment is HepG2. As to the kind of experiment: cytotoxicity call (relative viability < 0.9). As to conditions: 10 µM.
For `O=C(C[C@H]1CC[C@H](NC(=O)Cc2ccccn2)[C@H](CO)O1)NCCc1ccncc1`, the cytotoxicity call was “inactive”.

Regarding `C[C@@H]1CN([C@@H](C)CO)C(=O)c2cccc(NC(=O)Nc3ccc(C(F)(F)F)cc3)c2O[C@@H]1CN(C)C(=O)NC1CCCCC1`, the cytotoxicity call was “inactive”.

As to `O=S(=O)([O-])NC1CCCCC1.[Na+]`, the cytotoxicity call was “inactive”. Regarding `COc1ccc(NC(=O)N(C)C[C@@H]2OCCCC[C@@H](C)Oc3ccc(NS(=O)(=O)c4ccc(C)cc4)cc3C(=O)N([C@@H](C)CO)C[C@@H]2C)cc1`, the cytotoxicity call is “inactive”. Consider `C[C@@H]1CN([C@H](C)CO)C(=O)c2cc(C#CC3(O)CCCC3)cnc2O[C@H]1CN(C)S(=O)(=O)c1cccc(F)c1`, for which the cytotoxicity call is “inactive”. Take `COc1ccc(NC(=O)N(C)C[C@@H]2OCCCC[C@H](C)Oc3ccc(NS(=O)(=O)c4cccs4)cc3C(=O)N([C@@H](C)CO)C[C@@H]2C)cc1`: the cytotoxicity call is “inactive”. With `CNC[C@@H]1OCCCC[C@@H](C)Oc2ccc(NS(=O)(=O)c3c(C)noc3C)cc2C(=O)N([C@H](C)CO)C[C@@H]1C` the entry was “inactive”; with `C[C@@H]1CN([C@@H](C)CO)S(=O)(=O)c2ccc(C#Cc3ccccc3F)cc2O[C@@H]1CN(C)CC1CC1`, “inactive”; with `C[C@@H]1CCCCO[C@H](CN(C)C(=O)Nc2ccc(F)cc2)[C@H](C)CN([C@H](C)CO)C(=O)c2cc(NC(=O)Nc3ccc(C(F)(F)F)cc3)ccc2O1`, “inactive”. Take `C[C@@H]1CN([C@H](C)CO)C(=O)c2cc(NC(=O)Cn3cnnn3)ccc2O[C@@H]1CN(C)C(=O)Nc1ccccc1`: the cytotoxicity call was “inactive”. With `C[C@H](CO)N1C[C@H](C)[C@H](CN(C)Cc2ccc3c(c2)OCO3)OCCCC[C@H](C)Oc2ccc(NC(=O)c3ccccc3)cc2C1=O` the entry was “inactive”. With `CCc1nc2ccc(C(=O)NC3CCN(Cc4ccccc4)CC3)cn2c1N(C)Cc1cc2ccccc2s1` the entry was “active”; with `C[C@@H]1CCCCO[C@@H](CN(C)C)[C@H](C)CN([C@@H](C)CO)C(=O)c2cc(NC(=O)Nc3ccc(C(F)(F)F)cc3)ccc2O1`, “inactive”. With `COc1ccc(NC(=O)Nc2ccc3c(c2)C(=O)N([C@H](C)CO)C[C@H](C)[C@H](CN(C)S(=O)(=O)c2ccc(C)cc2)OCCCC[C@@H](C)O3)cc1` the entry was “inactive”; with `COc1ccc(NC(=O)Nc2ccc3c(c2)C(=O)N([C@H](C)CO)C[C@H](C)[C@H](CN(C)S(=O)(=O)c2ccc(Cl)cc2)OCCCC[C@@H](C)O3)cc1`, “inactive”.

As to `C[C@H]1CN([C@@H](C)CO)C(=O)c2cccc(NC(=O)C3CCCCC3)c2O[C@H]1CN(C)S(=O)(=O)c1cn(C)cn1`, the cytotoxicity call was “inactive”. Consider `C=CCOC(=O)[C@@H]1[C@H]2C(=O)O[C@H](c3ccccc3)[C@H](c3ccccc3)N2[C@H](c2ccc(OCCOC(=O)[C@H]3C[C@H]4C(=O)NCC(=O)N4[C@H]3c3cccc(OCCO)c3)cc2)[C@@]12C(=O)Nc1ccc(I)cc12`, for which the cytotoxicity call was “inactive”.

As for `COc1ccc(S(=O)(=O)N(C)C[C@@H]2Oc3ccc(NC(=O)Nc4cccc5c4CCCC5)cc3CC(=O)N([C@@H](C)CO)C[C@@H]2C)cc1Cl`, the cytotoxicity call is “inactive”. With `Cc1noc(C)c1NC(=O)N[C@H]1CC[C@H](CC(=O)N2CCN(C)CC2)O[C@@H]1CO` the entry was “inactive”. With `CCCNC(=O)c1cc2c(c(-c3cccc(-c4cccc(F)c4)c3)n1)[C@H](CCO)N([S@@](=O)C(C)(C)C)C2` the entry was “inactive”. In the case of `CC1c2cccc(O)c2C(=O)C2=C(O)C3(O)C(=O)C(C(N)=O)=C(O)C(N(C)C)C3C(O)C21.Cl` (stereo not given) it was “inactive”; in that of `CN1CCN(C(=O)C[C@H]2CC[C@H](NC(=O)Cc3ccccn3)[C@H](CO)O2)CC1`, “inactive”; in that of `O=C(NCC(F)(F)F)[C@H]1[C@H](CO)[C@H]2Cn3c(cccc3=O)[C@H]2N1C(=O)C1CCC1`, “inactive”.

Regarding `C[C@@H]1CN([C@@H](C)CO)C(=O)c2cccc(NS(=O)(=O)c3ccccc3)c2O[C@@H]1CN(C)Cc1ccncc1`, the cytotoxicity call is “inactive”. With `O=C1N[C@H](Cc2c[nH]c3ccccc23)COC(=O)[C@@H](Cc2ccc(F)cc2)CCC=CC[C@H]1CC(=O)N(CCO)Cc1ccccc1` the entry was “active”; with `COc1ccc(CN(C)C[C@H]2OCCCC[C@H](C)Oc3ccc(NC(=O)Nc4ccc5c(c4)OCO5)cc3C(=O)N([C@@H](C)CO)C[C@@H]2C)cc1`, “active”.

Take `COc1cc2c3cc1Oc1cc(ccc1O)CC1c4c(cc(OC)c(O)c4Oc4ccc(cc4)CC3N(C)CC2)CC[N+]1(C)C.Cl.O.O.O.O.O.[Cl-]` (stereo not given): the cytotoxicity call was “inactive”. In the case of `O=C(O[C@@H]1O[C@H]2COC(=O)c3cc(O)c(O)c(O)c3-c3c(cc(O)c(O)c3O)C(=O)O[C@@H]([C@H]1O)[C@@H]2O)c1cc(O)c(O)c(O)c1` it was “inactive”; in that of `CC(C)(C)c1ccc(C(=O)CCCN2CCC(OC(c3ccccc3)c3ccccc3)CC2)cc1`, “active”; in that of `COc1cccc(NC(=O)N(C)C[C@H]2Oc3cc(C#Cc4ccncc4)ccc3S(=O)(=O)N([C@H](C)CO)C[C@H]2C)c1`, “active”. In the case of `O=C(CN1CCOCC1)NCC[C@H]1CC[C@H](NS(=O)(=O)c2ccc(Cl)cc2)[C@H](CO)O1` it was “inactive”. In the case of `C[C@H](N)CCCP(=O)(O)O` it was “inactive”. For `C[C@@H]1CN([C@H](C)CO)C(=O)c2cccc(NC(=O)Nc3cccc4ccccc34)c2O[C@@H]1CN(C)C(=O)Nc1ccc(C(F)(F)F)cc1`, the cytotoxicity call was “active”. In the case of `C[C@@H]1CCCCO[C@@H](CN(C)S(=O)(=O)c2ccc(F)cc2)[C@H](C)CN([C@H](C)CO)C(=O)c2cc(NC(=O)CCC(F)(F)F)ccc2O1` it was “inactive”; in that of `COc1ccc(S(=O)(=O)N(C)C[C@H]2OCCCC[C@H](C)Oc3ccc(NC(=O)Nc4ccc(F)cc4)cc3C(=O)N([C@@H](C)CO)C[C@H]2C)cc1`, “inactive”. For the molecule `COc1ccc(S(=O)(=O)Nc2ccc3c(c2)CC(=O)N([C@H](C)CO)C[C@H](C)[C@H](CN(C)Cc2ccc(Oc4ccccc4)cc2)O3)cc1`, the cytotoxicity call is “active”. Consider `C[C@H](CO)N1C[C@H](C)[C@@H](CN(C)Cc2ccc(C(F)(F)F)cc2)Oc2ccc(NC(=O)CCCCCC(=O)Nc3ccccc3N)cc2C1=O`, for which the cytotoxicity call is “inactive”. In the case of `CN1CCN(c2ccc(OC(F)(F)F)c(Nc3ncc4c(n3)-c3c(c(C(N)=O)nn3CCO)CC4)c2)CC1` it was “active”.

As for `COc1ccc(CN(C)C[C@@H]2OCCCC[C@@H](C)Oc3ccc(NS(=O)(=O)c4ccc(Cl)cc4)cc3C(=O)N([C@H](C)CO)C[C@@H]2C)cc1`, the cytotoxicity call is “inactive”. In the case of `COc1ccc(S(=O)(=O)Nc2cccc3c2O[C@H](CN(C)S(=O)(=O)c2cccs2)[C@@H](C)CN([C@H](C)CO)C3=O)cc1` it was “inactive”.

The values are drawn from the antibiotic and cytotoxicity screens of Wong et al. (2023).
